Measured values reported in PubChem BioAssay (Tox21).
Records with an inconclusive call do not appear. Calls of active or inactive are those of the source. The call rests on the fitted dose curve; in most records, active means well fitted cell-killing curve with a large enough effect in the repeat runs; inconclusive means weak or mixed curves, or effect the other way; inactive means flat fitted curve, though single readings scatter. Non-standard residues stand in square brackets, D forms with d. Residues, ends and D or L forms follow the SMILES beside them. *: point of attachment. Sta = CC(C)C[C@H](N)[C@@H](O)CC(=O)O; Isovaleryl = CC(C)CC(=O)*

Assay: qHTS assay to identify small molecule agonists of the sonic hedgehog signaling (Shh) pathway - cell viability counter screen (AID 1259366); further: nearly all actives have a fitted effect of over 50% in size
Settings: NIH/3T3 Gli1-Luc viability, CellTiter-Fluor, 24 h; series mostly up to 92.4 µM
From the text: National Center for Advancing Translational Sciences [NCATS]
NIH Chemical Genomics Center [NCGC]
U.S. Environmental Protection Agency [EPA]
National Institutes of Environmental Health Sciences [NIEHS]
National Toxicology Program [NTP]
U.S. Food and Drug Administration [FDA]
The sonic hedgehog (Shh) pathway is essential for normal embryonic development. Dysregulation of the Shh pathway can cause severe developmental defects in organs. Therefore chemicals that interfere with the pathway are potential developmental toxicants. A cell line designated 3T3Gli1-Luc (DMB/OARSA/CFSAN/FDA, Laurel, MD), a NIH/3T3 derived clone containing stably integrated Gli1-Luc reporter is used to detect chemical interference of the Shh pathway, by changes in the expression of the firefly Luc gene under the control of the Gli1 transcriptional response element. This cell line was used to screen Tox21 libraries for identifying and prioritizing the potential developmental toxicants that interfere Shh pathway. The cytotoxicity of the compounds was tested in parallel by measuring the cell viability using CellTiter-Fluor assay system (Promega, Madison, WI) in the same wells.
Tox21 Assay Protocol Summary:
3T3 Gli1-Luc cells were dispensed at 2,000 per well in 5uL of culture medium into white solid bottom 1536-well plates (Greiner Bio-One, Monroe, NC) using a Multidrop Combi (Thermo Scientific, Waltham, MA) dispenser. The assay plates were incubated at 37 C and 5% CO2 for 4hr, and then 23nL of compounds dissolved in DMSO and positive control were transferred using a Pintool station (Wako, San Diego, CA). The assay plates were incubated at 37C and 5% CO2 for 24hr. For viability read, after 23hr of compound treatment, 1uL of CellTiter-Fluor reagent (Promega Corporation, Madison, WI) was added to each well of the assay plates using Flying Reagent Dispenser (FRD, Aurora Discovery, San Diego, CA) and incubated the assay plates at 37C for 1hr. The fluorescence signal was quantified using a ViewLux plate reader (Perkin Elmer, Shelton, CT).

SMILES	outcome
CC1=C(O)C(=O)CO1	inactive
CC[C@@]1(c2ccccc2)NC(=O)N(C)C1=O	inactive
CN1C(CCl)Nc2cc(Cl)c(S(N)(=O)=O)cc2S1(=O)=O (stereo not given)	inactive
CCOC(=O)CC	inactive
C=CCON/C(CCC)=C1\C(=O)CC(C)(C)C(C(=O)OC)=C1O	inactive
CC(C)c1cc(C(C)C)cc(C(C)C)c1	inactive
COc1cc(S(N)(=O)=O)cc(C(=O)O)c1OC	inactive
CC(=O)/C=C/C=C1/C2CCC(C2)C1(C)C (stereo not given)	inactive
N#Cc1ccccc1C#N	inactive
Cc1nnc(C(=O)NC(C)(C)c2nc(C(=O)NCc3ccc(F)cc3)c(O)c(=O)n2C)o1	inactive
CNC(=O)c1c(I)c(NC(C)=O)c(I)c(C(=O)O)c1I	inactive
CC(C)(C)C(=O)NCCCC(=O)O	inactive
COC(=O)c1ccccc1Cl	inactive
CC(C)CC(=O)N[C@H](C(=O)N[C@H](C(=O)N[C@@H](CC(C)C)[C@@H](O)CC(=O)N[C@@H](C)C(=O)N[C@@H](CC(C)C)[C@@H](O)CC(=O)O)C(C)C)C(C)C (Isovaleryl-VV[Sta]A[Sta]-OH)	inactive
Nc1ccc(C(=O)NCC(=O)O)cc1	inactive
CCCCCCCCCCCC(C)=O	inactive
CC(O)CCCCn1c(=O)c2c(ncn2C)n(C)c1=O (stereo not given)	inactive
CCO/C=C1\N=C(c2ccccc2)OC1=O	inactive
Clc1cc(Cl)c(Cl)c(Cl)c1Cl	inactive
Cc1ccc(Br)cc1	inactive

SMILES	outcome
O=C[C@@H](O)[C@H](O)[C@H](O)CO	inactive
OCCC(F)(F)C(F)(F)C(F)(F)C(F)(F)C(F)(F)C(F)(F)F	inactive
COC(=O)c1c(C)cc(O)c(C)c1O	inactive
O=C(O)CCC(=O)Nc1ccc(S(=O)(=O)Nc2nccs2)cc1	inactive
Cc1nc2ccc(Cl)cc2[nH]1	inactive
O=C(O)CCCCCCCCCC(=O)O	inactive
CC(C)(O)c1ccc(C(C)(C)O)cc1	inactive
O=S(=O)(O)c1ccc(Cl)cc1	inactive
CCCCCCCCCCCCCC(=O)OCC	inactive
N#Cc1cc(NC(=O)C(=O)O)c(Cl)c(NC(=O)C(=O)O)c1	inactive
CC/C=C\CCOC(=O)c1ccccc1	inactive
O=C(O)COc1ccc2ccccc2c1	inactive
CCCCCCCCC1CO1 (stereo not given)	inactive
O=C(O)P(=O)(O)O	inactive
CSC(=O)c1cccc2nnsc12	inactive
CCCCC(CC)CCC(CC(C)C)OS(=O)(=O)O (stereo not given)	inactive
CCOC(=O)COc1ccc2c(C)c(CCN(CC)CC)c(=O)oc2c1Cl	inactive
COc1ccc2cc(CCC(C)=O)ccc2c1	inactive
CC(CC(=O)Cl)CC(C)(C)C (stereo not given)	inactive
CCCC[O][Al]([O]CCCC)[O]CCCC	inactive
